# Source: PubChem BioAssay
# LDHA inh – blocks human lactate dehydrogenase A; purified LDHA, NADH/diaphorase-resazurin fluorescence; stronger effect = lower value; activity change, % (values are at about 110 or 230 µM); actives 0.15% (n = 480,000); in the data active = activity change below about -30%; inconclusive = mostly about -25% to -30%;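 note: plate controls were DMSO wells for no effect and wells without enzyme for full effect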
#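 Human LDH5 (2 nM) was incubated with 0.06 mM NADH and 0.2 mM pyruvate for 5 min at room temperature in Tris pH 7.4. Remaining NADH was coupled through diaphorase/resazurin, and resorufin fluorescence was read at 0 and 20 min.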
# TSHR antagonist – human thyrotropin receptor antagonism; P16473; activity change, negative = inhibition, % at 11.5 µM; TSHR-expressing cells, TSH-stimulated cAMP HTRF, 2 h; stronger effect = lower value; actives 0.2% (n = 330,000);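 active = activity change below a set negative limit, meaning inhibition stronger than a set level, cut at about -70% in these data; inconclusive = activity change between two set negative limits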; note: % is set by controls: 0 for no effect and ±100 for the full control effect
#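 Antagonism was scored as loss of TSH-driven cAMP in TSHR cells, stimulated with 4nM TSH (EC80) for 2 hours at 37 deg C and detected by homogeneous HTRF competition immunoassay.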
# Akt phos inh – inhibitors of Akt phosphorylation | Neuro2A IGF-stimulated pAkt S473 HTRF, 20 min; stronger effect = lower value | activity change, % for hits at 50 µM | actives 0.32% (n = 360,000); in the data active = activity change below about -80%; inconclusive = mostly about -51% to -80%; note: % is set by controls: 0 for no effect and ±100 for the full control effect
#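 Neuro2A cells (4,500/well, DMEM with 0.5% FBS) were treated with compound at a single 50 µM final concentration, stimulated with 6 nM IGF for 20 min at 37 °C, and lysed. Phospho-Akt Ser473 was read by HTRF as 665/615 ratio ×10^4.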
# TCR act – T cell receptor activation; Potency, µM (top dose mostly 9.22 µM), for the others: at the top dose activation of IL-2 secretion, usual class: activators; primary human leukocytes, anti-CD3, IL-2 HTRF, 48 h; 330,000 tested, under 10 active; note: % of control where 0% means no effect
#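 Primary human leukocytes were stimulated with a-CD3 beads plus compounds for 48 hr without co-stimulation; secreted IL-2 was quantified by HTRF using a-IL-2-K (europium cryptate) and a-IL-2-d2, excited at 320nm with acceptor emission read at 665nm.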
# Glioma ERSR ind – induces the endoplasmic reticulum stress response in human glioma cells. U87-MG GRP78 promoter luciferase reporter, 16 h. Potency, µM, inactives show top-dose activation, hits mostly activators. actives 0.02% (n = 420,000). AID 602332; note: potency is the fitted concentration of half-maximal effect; series mostly up to about 76 µM; % of control where 0% means no effect; nearly all actives have a fitted effect of over 35% in size
#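 Stably transfected U87-MG human glioma cells carrying a GRP78-based luminescent sensor were seeded at 1000 cells/well, pin-dosed with compounds and incubated 16 h. Luciferase reagent was then added, and end-point luminescence was read after 10 min at room temperature.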
# RGS4 inh – inhibitors of human regulator of G protein signaling 4; Transcreener GDP fluorescence polarization, RGS4-accelerated GTP hydrolysis; Potency, µM (highest dose often 114 µM), inactives show at the highest dose activity change, negative = inhibition, most hits filed as inhibitors; actives 0.039% (n = 390,000); note: potency is the fitted concentration of half-maximal effect; % is set by controls: 0 for no effect and ±100 for the full control effect; nearly all actives have a fitted effect of over 75% in size
# Target sequence (P49798 whole entry, looked up): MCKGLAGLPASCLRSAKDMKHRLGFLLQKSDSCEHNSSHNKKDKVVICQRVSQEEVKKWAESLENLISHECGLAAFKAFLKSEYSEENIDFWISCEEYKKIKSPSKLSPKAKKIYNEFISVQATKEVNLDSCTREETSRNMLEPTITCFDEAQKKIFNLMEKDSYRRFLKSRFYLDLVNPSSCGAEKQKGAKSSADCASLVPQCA
#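 MLSMR compounds (23 nl, pin-transferred) preincubated 10 min at room temperature with a 500nM (2x) first reagent, then RGS4 at 900nM (2x) plus Transcreener GDP mix added; fluorescence polarization (620/688 nm) read before and after 90 min at 30 °C.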
# * marks the source's active call; other numbers are inactive results; i = inactive; ? = inconclusive; / = no result given; ! = a repeat was not active; [ ] = another dose, or the depositor's remark. Rows were chosen to be rich in hits. Some 0.55% of all compounds tested hit in one or more screens of this group. Unless noted, calls come from the whole dose curve; as a rule, active = well fitted curve in the direction sought with a large enough effect; inconclusive = small, poorly fitted or top-dose-only effect, or another doubt; inactive = no such curve, though single readings can be large; an effect the other way counts as inactive or inconclusive.
SMILES,LDHA inh,TSHR antagonist,Akt phos inh,TCR act,Glioma ERSR ind,RGS4 inh
Cc1ccc2nc(-c3ccc(N)cc3)cc(C(=O)O)c2c1,10,/,/,/,/,/
Cc1nnc(NC(=O)C2c3ccccc3Oc3ccccc32)s1,-6,-8,i,4%[46.1 µM],-6%,?
O=C(CSc1cc(Cl)ccc1Cl)NCCN1C(=O)CSC1=O,-8,-5,i,7%,-7%,11%
N[C@@H](Cc1c[nH]c2ccc(O)cc12)C(=O)O,1,-15,/,1%,1%,24µM*!
O=C1C(=Cc2cn(-c3ccccc3)nc2-c2ccc(OCc3ccc(Cl)cc3)cc2)SC(=S)N1CCS(=O)(=O)O,-24,/,i,/,-4%,/
O=S(=O)(c1ccc(-c2csc(Nc3ccc(F)cc3)n2)cc1)N1CCCCC1,-2,/,/,/,/,/
Cc1ccc(C(=O)CSc2nc3ccccc3c(=O)n2-c2ccccc2)s1,-3,-9,-100%*,-2%,0%,-9%
ClC1(Cl)CC1Cn1c(C2CC2)nc2ccccc21 (stereo not given),-3,-14,i,-3%,-3%,-1%
Cc1nn(C)c(C)c1CNCc1cccnc1N1CCOCC1,-38*,/,/,/,/,/
CCCCCC(=O)N1C[C@H](n2cc(C3CC3)nn2)[C@@H](O)C[C@@H]1c1ccc(C)cc1,-3,/,i,/,-1%,/
Cn1nc(C(=O)Oc2cccc(Cl)c2Cl)c2ccccc2c1=O,-8,/,/,/,/,/
CCCC(=O)Nc1ccc2nc(SCC(=O)Nc3nccs3)sc2c1,-35*,2,i,1%,-3%,-16%
O=C(Nc1cccc(C(=O)Nc2ccc(S(=O)(=O)O)c3cc(S(=O)(=O)O)cc(S(=O)(=O)O)c23)c1)Nc1cccc(C(=O)Nc2ccc(S(=O)(=O)O)c3cc(S(=O)(=O)O)cc(S(=O)(=O)O)c23)c1,-112*,-15,/,/,-1%,42%[56.9 µM]
O=C(O)c1cccc(S(=O)(=O)Nc2ccc3oc(=O)sc3c2)c1,2,-5,-114%*,-2%,-5%,?
CC(C)c1ccc(/C=C2\Oc3cc(OS(C)(=O)=O)ccc3C2=O)cc1,7,/,/,/,/,/
O=[N+]([O-])c1ccc2c(c1)S(=O)(=O)C=C2,/,-14,/,/,-15%,21µM*
Cc1ccccc1NC(=O)c1cc(=O)c2ccccc2o1,-4,2,-110%*,1%,2%,-10%
CN(C(=O)COC(=O)CNS(=O)(=O)/C=C/c1ccccc1)C1CCS(=O)(=O)C1 (stereo not given),1,7,-123%*,5%,-4%,-13%
CCn1c(O)c(/C=C2\C=Nc3ccccc32)sc1=Nc1ccccc1,-7,-4,-89%*,-1%,6%,12%
COc1cc(/C=C(\C#N)c2nc3ccccc3s2)cc([N+](=O)[O-])c1O,21,-71*,i,-2%,-1%,7%
CCCCNS(=O)(=O)c1ccc(OC)c(Cl)c1Cl,0,-2,/,2%,-2%,-16%
Cc1nn(Cc2ccc(F)cc2)c(C)c1NC(=O)c1cnn2c1NC(c1ccccc1)CC2C(F)(F)F (stereo not given),-3,-5,i,-1%,-3%,-17%
Cc1nc(N/N=C/c2cccnc2)cc(N2CCOCC2)n1,1,/,i,/,-6%,/
O=S(=O)(c1ccc(Br)cc1)N1CCN(c2cc(-c3ccccc3)nc3ncnn23)CC1,-11,66,/,1%,-3%,25%
Cc1cc2nc(-c3ccc(SCC(=O)N4CCOCC4)nc3)[nH]c2cc1C,6,-11,i,/,1%,-23%
SMILES,LDHA inh,TSHR antagonist,Akt phos inh,TCR act,Glioma ERSR ind,RGS4 inh
CCN1CCN(Cc2cccc(Oc3ccccc3)c2)CC1,-32*,7,i,-9%,-1%,32%
COC(=O)[C@H](Cc1ccccc1)NC(=O)[C@@]1(C)C[C@@H]1[C@@H](NC(=O)OCc1ccccc1)c1ccccc1,-2,-82*,i,-6%,-4%,-7%
CCOc1ccccc1NC(=O)N1C2CCCC1CC(NC(=O)C1CC1)C2 (stereo not given),-6,7,-88%*,0%[46.1 µM],-1%,-19%
CCc1ccc(NC(=O)c2nc3ccccc3nc2N2CCCC2)cc1,-31*,/,/,/,/,/
Cc1c(OCc2ccccc2)c(=O)ccn1Cc1ccc(Cl)cc1,0,6,-115%*,-1%,-7%,0%
O=C1NCCCC1C(=O)Nc1cccc(C(F)(F)F)c1 (stereo not given),-6,3,-102%*,-34%,-1%,18%
COCC(=O)n1nc(NCc2ccccc2Cl)nc1NCc1ccccc1Cl,-49*,/,/,/,/,/
FC(F)(F)c1cc(-c2cccs2)nc(NC2CCCCC2)n1,7,/,/,/,/,/
CC(NC(=O)c1ccc(S(=O)(=O)N(C)C)cc1)c1ccc(-n2ccnc2)cc1 (stereo not given),-16,6,i,-1%,-1%,8%
CCOc1cc(CNc2ccc(O)cc2)cc(Cl)c1OCc1ccccc1,30,/,/,/,13µM*,-20%
CC1CC(=O)c2cnc(Nc3ccccc3)nc2C1 (stereo not given),3,5,i,-5%,2%,6%
O=C(Nc1nc(-c2ccccc2)cs1)C1CCCN(S(=O)(=O)c2ccccc2)C1 (stereo not given),1,-75*,i,/,-3%,-2%
O=C1CCCN1CCCNc1ncnc2c1cnn2-c1ccc(Cl)cc1,-3,-17,i,-6%,-1%,14%
COc1nc(Cl)cn(-c2ccc(C)cc2)c1=O,-4,38,i,0%[46.1 µM],-1%,22%
COc1ccc(Cl)cc1NC(=O)NC1CCCCC1,0,-21,-127%*,3%,4%,5%
O=C(O)c1cc(S(=O)(=O)N2CCCCC2)sc1Cl,-4,6,i,1%[46.1 µM],-3%,4%
CC(C)NS(=O)(=O)c1ccc(Cl)c(C(=O)NCc2ccc(-c3nc4ccccc4s3)o2)c1,0,/,/,/,/,/
CC(=O)Nc1ccc(-c2csc(Nc3ccc(O)cc3)n2)cc1,-1,/,/,/,/,/
CCN1C(C(=O)c2ccccc2)=C(NC(=O)c2ccc(Cl)cc2)c2ccccc2S1(=O)=O,0,/,/,/,-4%,2%
O=C(CN1CCN(C(=O)c2ccccc2)CC1)Nc1ccc(Cl)cc1F,-4,-79*,i,-3%,-2%,-35%
CC(=O)Nc1ccc(S(=O)(=O)N2CCC(n3cnc4cc(F)ccc43)CC2)cc1,-1,-9,-106%*,-2%,-2%,-30%
CCOC(=O)c1ccc(-n2cc(C(=O)c3cccnc3)nn2)cc1,0,4,i,7%,3%,-35%
COc1ccc(CC(=O)Nc2ccc(-c3nnc(-c4ccccc4)o3)cc2)cc1OC,0,14,-118%*,/,2%,-64%
COc1ccccc1-n1cnnc1SCC(=O)NCc1cccs1,-5,-2,-111%*,-2%,-2%,42%
Cc1cc(Cl)n2c(nc3cc(F)c(F)cc32)c1C#N,8,-73*,i,-2%,-13%,?
CN1CCN(c2nc3ccccc3nc2C(C#N)C(=O)NCc2ccccc2)CC1 (stereo not given),-4,/,/,/,/,/
COc1ccccc1CNS(=O)(=O)c1cc(-c2cc(C)no2)ccc1C,-5,/,/,/,-3%,21%
O=C(NCc1ccccc1)c1ccc(CSc2nc3cccnc3n2Cc2ccccc2F)cc1,-33*,/,/,/,-1%,13%
